According to paper PMC11006913:

Tests used:
Test in all cases: PBM; 200 nM protein, PBS
Conditions in all cases: dsDNA, one strand shown
HOXB9 [1] = target: HOXB9 (Homo sapiens, UniProt P17482 171-250, T197M)
HOXC9 [2] = target: HOXC9 (Homo sapiens, UniProt P31274 178-260, K195R)
HOXC10 [3] = target: HOXC10 (Homo sapiens, UniProt Q9NYD6 254-340)
HOXB9 [4] = target: HOXB9 (Homo sapiens, UniProt P17482 171-250)
HOXC9 [5] = target: HOXC9 (Homo sapiens, UniProt P31274 178-260)
HOXD13 [6] = target: HOXD13 (Homo sapiens, UniProt P35453 263-343, T313R)
HOXC9 [7] = target: HOXC9 (Homo sapiens, UniProt P31274 178-260, R193K)
HOXD13 [8] = target: HOXD13 (Homo sapiens, UniProt P35453 263-343)
HOXC10 [9] = target: HOXC10 (Homo sapiens, UniProt Q9NYD6 254-340, K271E)
HOXD13 [10] = target: HOXD13 (Homo sapiens, UniProt P35453 263-343, T313A)
HOXB9 [11] = target: HOXB9 (Homo sapiens, UniProt P17482 171-250, R186Q)
HOXC9 [12] = target: HOXC9 (Homo sapiens, UniProt P31274 178-260, R222W)
ALX4 = ALX4 (Homo sapiens, UniProt Q9H161 200-286, Q225E)
Chain of ALX4 (Q9H161 200-286 Q225E): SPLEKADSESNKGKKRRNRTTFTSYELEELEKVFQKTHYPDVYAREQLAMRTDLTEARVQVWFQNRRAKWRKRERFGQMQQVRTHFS

Chain of HOXB9 (Homo sapiens, UniProt P17482 171-250, R186Q) (P17482 171-250 R186Q): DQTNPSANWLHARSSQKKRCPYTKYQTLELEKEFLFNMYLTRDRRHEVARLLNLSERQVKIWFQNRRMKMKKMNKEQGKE
Chain of HOXC10 (Homo sapiens, UniProt Q9NYD6 254-340, K271E) (Q9NYD6 254-340 K271E): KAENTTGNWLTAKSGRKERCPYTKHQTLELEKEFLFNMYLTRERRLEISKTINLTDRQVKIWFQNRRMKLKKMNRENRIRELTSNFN
Chain of HOXD13 (Homo sapiens, UniProt P35453 263-343, T313A) (P35453 263-343 T313A): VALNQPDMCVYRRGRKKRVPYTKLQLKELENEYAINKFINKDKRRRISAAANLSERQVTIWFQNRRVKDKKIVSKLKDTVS
Chain of HOXC9 (Homo sapiens, UniProt P31274 178-260) (P31274 178-260): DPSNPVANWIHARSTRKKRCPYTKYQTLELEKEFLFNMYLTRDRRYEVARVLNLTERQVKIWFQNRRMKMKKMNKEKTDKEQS
Chain of HOXB9 (Homo sapiens, UniProt P17482 171-250) (P17482 171-250): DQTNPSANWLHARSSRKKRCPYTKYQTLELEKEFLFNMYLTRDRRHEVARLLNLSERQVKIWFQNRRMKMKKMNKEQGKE
Chain of HOXC9 (Homo sapiens, UniProt P31274 178-260, R193K) (P31274 178-260 R193K): as the sequence (P31274 178-260) above, with R16K counted along it
Chain of HOXC9 (Homo sapiens, UniProt P31274 178-260, R222W) (P31274 178-260 R222W): as the sequence (P31274 178-260) above, with R45W counted along it
Chain of HOXC10 (Homo sapiens, UniProt Q9NYD6 254-340) (Q9NYD6 254-340): as the sequence (Q9NYD6 254-340 K271E) above, with E18K counted along it
Chain of HOXD13 (Homo sapiens, UniProt P35453 263-343) (P35453 263-343): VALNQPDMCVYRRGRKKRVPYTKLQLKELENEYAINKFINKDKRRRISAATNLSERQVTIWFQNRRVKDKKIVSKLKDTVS
Chain of HOXC9 (Homo sapiens, UniProt P31274 178-260, K195R) (P31274 178-260 K195R): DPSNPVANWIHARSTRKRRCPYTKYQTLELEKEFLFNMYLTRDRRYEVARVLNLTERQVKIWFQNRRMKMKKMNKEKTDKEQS
Chain of HOXD13 (Homo sapiens, UniProt P35453 263-343, T313R) (P35453 263-343 T313R): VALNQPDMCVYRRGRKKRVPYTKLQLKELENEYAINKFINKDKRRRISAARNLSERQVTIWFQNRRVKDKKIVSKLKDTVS
Chain of HOXB9 (Homo sapiens, UniProt P17482 171-250, T197M) (P17482 171-250 T197M): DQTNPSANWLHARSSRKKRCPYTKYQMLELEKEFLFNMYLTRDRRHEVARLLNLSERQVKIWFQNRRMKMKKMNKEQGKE

| Sequence | binding signal (HOXB9 [1]) | binding signal (HOXC9 [2]) | binding signal (HOXC10 [3]) | binding signal (HOXB9 [4]) | binding signal (HOXC9 [5]) | binding signal (HOXD13 [6]) | binding signal (HOXC9 [7]) | binding signal (HOXD13 [8]) | binding signal (HOXC10 [9]) | binding signal (HOXD13 [10]) | binding signal (HOXB9 [11]) | binding signal (HOXC9 [12]) | binding signal (ALX4) |
| --- | --- | --- | --- | --- | --- | --- | --- | --- | --- | --- | --- | --- | --- |
| GTCATAAA | 9.98 upbm affinity estimate (log intensity, higher = more binding, comparable within an allelic series) | 13.1 upbm affinity estimate (log intensity, higher = more binding, comparable within an allelic series) | 12.9 upbm affinity estimate (log intensity, higher = more binding, comparable within an allelic series) | 12.5 upbm affinity estimate (log intensity, higher = more binding, comparable within an allelic series) | 13.1 upbm affinity estimate (log intensity, higher = more binding, comparable within an allelic series) | 10.9 upbm affinity estimate (log intensity, higher = more binding, comparable within an allelic series) | 13.1 upbm affinity estimate (log intensity, higher = more binding, comparable within an allelic series) | 12.1 upbm affinity estimate (log intensity, higher = more binding, comparable within an allelic series) | 12.4 upbm affinity estimate (log intensity, higher = more binding, comparable within an allelic series) | 11.8 upbm affinity estimate (log intensity, higher = more binding, comparable within an allelic series) | 12.2 upbm affinity estimate (log intensity, higher = more binding, comparable within an allelic series) | 11.2 upbm affinity estimate (log intensity, higher = more binding, comparable within an allelic series) | – |
| ATTTATGA | 9.81 upbm affinity estimate (log intensity, higher = more binding, comparable within an allelic series) | 12.5 upbm affinity estimate (log intensity, higher = more binding, comparable within an allelic series) | 12.4 upbm affinity estimate (log intensity, higher = more binding, comparable within an allelic series) | 11.8 upbm affinity estimate (log intensity, higher = more binding, comparable within an allelic series) | 12.7 upbm affinity estimate (log intensity, higher = more binding, comparable within an allelic series) | 10.9 upbm affinity estimate (log intensity, higher = more binding, comparable within an allelic series) | 12.6 upbm affinity estimate (log intensity, higher = more binding, comparable within an allelic series) | 12 upbm affinity estimate (log intensity, higher = more binding, comparable within an allelic series) | 11.7 upbm affinity estimate (log intensity, higher = more binding, comparable within an allelic series) | 11.8 upbm affinity estimate (log intensity, higher = more binding, comparable within an allelic series) | 11.5 upbm affinity estimate (log intensity, higher = more binding, comparable within an allelic series) | 11.1 upbm affinity estimate (log intensity, higher = more binding, comparable within an allelic series) | – |
| CTAATAAA | 9.76 upbm affinity estimate (log intensity, higher = more binding, comparable within an allelic series) | 12.5 upbm affinity estimate (log intensity, higher = more binding, comparable within an allelic series) | 12.5 upbm affinity estimate (log intensity, higher = more binding, comparable within an allelic series) | 11.9 upbm affinity estimate (log intensity, higher = more binding, comparable within an allelic series) | 12.7 upbm affinity estimate (log intensity, higher = more binding, comparable within an allelic series) | 11.2 upbm affinity estimate (log intensity, higher = more binding, comparable within an allelic series) | 12.6 upbm affinity estimate (log intensity, higher = more binding, comparable within an allelic series) | 12.3 upbm affinity estimate (log intensity, higher = more binding, comparable within an allelic series) | 11.9 upbm affinity estimate (log intensity, higher = more binding, comparable within an allelic series) | 12.1 upbm affinity estimate (log intensity, higher = more binding, comparable within an allelic series) | 11.6 upbm affinity estimate (log intensity, higher = more binding, comparable within an allelic series) | 11.1 upbm affinity estimate (log intensity, higher = more binding, comparable within an allelic series) | – |
| ATAAAACA | 9.83 upbm affinity estimate (log intensity, higher = more binding, comparable within an allelic series) | 12.4 upbm affinity estimate (log intensity, higher = more binding, comparable within an allelic series) | 12.2 upbm affinity estimate (log intensity, higher = more binding, comparable within an allelic series) | 11.8 upbm affinity estimate (log intensity, higher = more binding, comparable within an allelic series) | 12.5 upbm affinity estimate (log intensity, higher = more binding, comparable within an allelic series) | 10.7 upbm affinity estimate (log intensity, higher = more binding, comparable within an allelic series) | 12.5 upbm affinity estimate (log intensity, higher = more binding, comparable within an allelic series) | 11.9 upbm affinity estimate (log intensity, higher = more binding, comparable within an allelic series) | 11.6 upbm affinity estimate (log intensity, higher = more binding, comparable within an allelic series) | 11.6 upbm affinity estimate (log intensity, higher = more binding, comparable within an allelic series) | 11.5 upbm affinity estimate (log intensity, higher = more binding, comparable within an allelic series) | 11.1 upbm affinity estimate (log intensity, higher = more binding, comparable within an allelic series) | – |
| CTCATAAA | 9.59 upbm affinity estimate (log intensity, higher = more binding, comparable within an allelic series) | 12.6 upbm affinity estimate (log intensity, higher = more binding, comparable within an allelic series) | 12.4 upbm affinity estimate (log intensity, higher = more binding, comparable within an allelic series) | 11.9 upbm affinity estimate (log intensity, higher = more binding, comparable within an allelic series) | 12.8 upbm affinity estimate (log intensity, higher = more binding, comparable within an allelic series) | 11.2 upbm affinity estimate (log intensity, higher = more binding, comparable within an allelic series) | 12.6 upbm affinity estimate (log intensity, higher = more binding, comparable within an allelic series) | 12.5 upbm affinity estimate (log intensity, higher = more binding, comparable within an allelic series) | 11.8 upbm affinity estimate (log intensity, higher = more binding, comparable within an allelic series) | 12.2 upbm affinity estimate (log intensity, higher = more binding, comparable within an allelic series) | 11.5 upbm affinity estimate (log intensity, higher = more binding, comparable within an allelic series) | 11.1 upbm affinity estimate (log intensity, higher = more binding, comparable within an allelic series) | – |
| AATAAAAA | 9.88 upbm affinity estimate (log intensity, higher = more binding, comparable within an allelic series) | 12.5 upbm affinity estimate (log intensity, higher = more binding, comparable within an allelic series) | 12.4 upbm affinity estimate (log intensity, higher = more binding, comparable within an allelic series) | 11.9 upbm affinity estimate (log intensity, higher = more binding, comparable within an allelic series) | 12.6 upbm affinity estimate (log intensity, higher = more binding, comparable within an allelic series) | – | 12.5 upbm affinity estimate (log intensity, higher = more binding, comparable within an allelic series) | – | 11.9 upbm affinity estimate (log intensity, higher = more binding, comparable within an allelic series) | – | 11.6 upbm affinity estimate (log intensity, higher = more binding, comparable within an allelic series) | 11.2 upbm affinity estimate (log intensity, higher = more binding, comparable within an allelic series) | 10.9 upbm affinity estimate (log intensity, higher = more binding, comparable within an allelic series) |
